The values below come from PubChem BioAssay (NCI).

The panel holds about 83,000 compounds, 20% with a hit somewhere; the sample as a whole holds those more often.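 Cell lines were cultured in 96-well plates, exposed to a single compound concentration, and assessed for percent growth 48 hours later.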 Values without a mark were called inactive. Active and inactive are the calls of the source.

This assay deals with NCI/ADR-RES ovarian. As to the kind of experiment: NCI-60 one-dose screen, 48 h (100 = growth as untreated, 0 = no growth, -100 = all killed). To be noted: 10 µM unless noted. The procedure:
Growth inhibition of the NCI/ADR-RES human […] tumor cell line is measured as a screen for anti-cancer activity. Cells are grown in 96 well plates and exposed to the test compound for 48 hours. Compounds are tested at a single concentration, which is 10^-5 M for most compounds. The reported endpoint is percent growth (GI% or GIPRCNT), where numbers from 0 - 100% represent growth inhibition, and numbers from -100% - 0 represent cell death. For example, a value of 40 represents 60% growth inhibition. A value of 0 means no net growth occurred over the course of the experiment. A value of -40 indicates 40% of cells at the beginning of the experiment died by the end of the experiment. A value of -100 means all cells are dead at the end of the experiment.
NCI-60 Human Tumor Cell Lines Screen was performed using the standard one-dose NCI protocol, which is described in more detail at https://dtp.cancer.gov/discovery_development/nci-60/default.htm.
Compounds with GIPRCNT values below 10 were considered active. Activity score was based on GIPRCNT using the following formula: […]
Score is 0 for GIPRCNT values of 100 or above, 50 for GIPRCNT values of 0, and 100 for GIPRCNT values of -100.
Turning to `CCCCn1c2cc(OCc3cn(-c4ccc(Cl)cc4)nn3)ccc2c2ccnc(C)c21`, the growth is 28%.

In the case of `CN1CCN(/C=C2\CC(C(=O)NCc3ccc(Cl)cc3Cl)NC2=O)CC1` (stereo not given), the growth was 107%.

For `CC(C)(C)c1ccc2oc(=O)n(SC(Cl)(Cl)Cl)c2c1`, the growth was 100%.

In the case of `C=CCn1c(SCC(=O)Nc2ccc(C(=O)/C=C/c3cc(OC)c(OC)c(OC)c3)cc2)nnc1-c1ccccc1`, the growth is 102%.

As for `C=C1C(=O)O[C@H]2[C@H]1CCC(/C=N/c1ncc(Br)cc1N)=C\CC[C@@]1(C)O[C@@H]21`, the growth is 58%.

As for `O=C(Nc1ccccc1)NS(=O)(=O)c1c[nH]c(=S)[nH]c1=O`, the growth is 104%.

For `Cc1cnc(SCc2ccc(Cl)cc2)[nH]c1=S`, the growth was 103%.

For `CC(=O)c1ccc(NC(=O)CSc2nnc(-c3cc(-c4ccc(Cl)cc4)nc4ccccc34)o2)cc1`, the growth was 83.2%.

Take `C#C[C@@]1(O)[C@@H](CO)O[C@@H](n2cnc3c(-c4ccccc4)ncnc32)[C@@H]1O`: the growth is 102%.

Consider `COc1ccc2nc(-c3ccc(OC)c(OC)c3)cc(-c3nnc(SCC(=O)Nc4ccc(/C(C)=N\O)cc4)n3-c3ccccc3)c2c1`, for which the growth was 77.2%.

As for `O=C1CCc2ccccc2N1`, the growth was 101%.

For the compound `CN(C)CCCn1c2c(c3cc(-c4ccco4)ccc3c1=O)C(=O)c1ccccc1-2`, the growth was 53.6%.

In the case of `COc1cc(N=Nc2cc(S(=O)(=O)O)cc3cc(S(=O)(=O)O)cc(O)c23)c(C)cc1N=Nc1c(S(=O)(=O)O)cc2cc(Nc3ccccc3)ccc2c1O`, the growth is 110%.

Take `Cc1ccc(SC2c3ccc(C)cc3Oc3nc(N)c(C#N)c(N)c32)cc1` (stereo not given): the growth was 92.1%.

As for `C=C(C)[C@@H]1CC[C@]2(C(=O)O)CC[C@]3(C)[C@H](CC[C@@H]4[C@@]5(C)C[C@@H](CC#Cc6ccccc6)C(=O)C(C)(C)[C@@H]5CC[C@]43C)[C@@H]12`, the growth was 42.1%.

As to `CC(=O)OC[C@]12CC[C@@H](c3cn(Cc4ccc(Cn5cc([C@@H]6CC[C@]7(COC(C)=O)CC[C@]8(C)[C@H](CC[C@@H]9[C@@]%10(C)CC[C@H](OC(C)=O)C(C)(C)[C@@H]%10CC[C@]98C)[C@@H]67)nn5)cc4)nn3)[C@@H]1[C@H]1CC[C@@H]3[C@@]4(C)CC[C@H](OC(C)=O)C(C)(C)[C@@H]4CC[C@@]3(C)[C@]1(C)CC2`, the growth is 102%.

In the case of `COc1ccc(/C=C/C(=O)C(CC2CCC2)C(=O)/C=C/c2ccc(OC)c(OC)c2)cc1OC`, the growth was 3.14% (active).

Turning to `Cc1nccc2c3ccc(OCc4cn(-c5ccccc5)nn4)cc3n(CCCc3ccccc3)c12`, the growth is 70.4%.

Take `CC(C)(C#N)c1cc(F)cc(C(=O)Nc2cc(Nc3ncccc3-c3ncnc4nc[nH]c34)ccc2F)c1`: the growth was 37.1%.

Consider `C=C(C)[C@@H]1CC[C@]2(C(=O)OCCOCCOCC[P+](c3ccccc3)(c3ccccc3)c3ccccc3)CC[C@]3(C)[C@H](CC[C@@H]4[C@@]5(C)CC[C@H](C)C(C)(C)[C@@H]5CC[C@]43C)[C@@H]12`, for which the growth was -59.8% (active).

`Cc1c(Cl)cccc1NC(=O)c1sc2nc3c(cc2c1N)CCCCCC3`: the growth was 17.1%.

For `COc1cc(/C=C/C(=O)/C=C/c2cc3ccc(Cl)cc3n(Cc3ccccc3)c2=O)ccc1O`, the growth was 15%.

Take `CCOC(=O)C1CCN(S(=O)(=O)/N=C2/NC(=O)NC2=C(Cl)Cl)CC1`: the growth was 68.6%.

As for `C=C(C)[C@@H]1CC[C@]2(C(=O)n3ccnc3)CC[C@]3(C)[C@H](CC[C@@H]4[C@@]5(C)CCCNC(C)(C)[C@@H]5CC[C@]43C)[C@@H]12`, the growth is 32.9%.

For `COc1ccc(C2CC(c3ccc(OC)cc3O)=NN2c2ccc(S(N)(=O)=O)cc2)cc1` (stereo not given), the growth was 54%.

Take `O=C(Nc1nc(-c2ccccc2Cl)cs1)c1cc(-c2ccc(Br)cc2)nc2ccccc12`: the growth was 57.2%.

Turning to `N#C/C(=C/c1ccc(O)c([N+](=O)[O-])c1)c1nc(-c2ccc([N+](=O)[O-])cc2)cs1`, the growth was 33.4%.

`COc1cc(-c2csc(NC(=O)Nc3ccc(Cl)cc3)n2)cc(OC)c1OC`: the growth was 7% (active).

On to `C=C1C(=O)O[C@H]2[C@H]1CC/C(COC(=O)c1c[nH]c3ccccc13)=C\CC[C@@]1(C)O[C@@H]21`, for which the growth was -4.86% (active).

On to `Nc1c(C(=O)Nc2ccccn2)sc2nc3c(cc12)CCCCC3`, for which the growth was 9.19% (active).

Turning to `COc1ccc([C@H]2[C@@H](F)C(=O)N2c2cc(OC)c(OC)c(OC)c2)cc1F`, the growth was 8.4% (active).

Consider `O=C1CC(c2ccc(O)c(O)c2)Oc2cc(O)c([C@@H]3O[C@H](CO)[C@@H](O)[C@H](O)[C@H]3O)c(O)c21` (stereo not given in full), for which the growth is 110%.

On to `CCOC(=O)c1c(C)nc2c(c1N)/C(=C/c1cccs1)C(=O)N2Cc1ccccc1`, for which the growth is 79%.

`COc1cc(C2=NN(C(C)=O)C(c3cccc(Nc4ccnc5cc(C(F)(F)F)ccc45)c3)C2)cc(OC)c1OC` (stereo not given): the growth was 53%.

In the case of `Cc1nnc(/N=C2\NC(=O)/C(=C/c3ccsc3)S2)s1`, the growth is 94.8%.

For `FC(F)(F)c1ccc2c(Nc3cccc(C4CC(c5ccccc5)=NN4c4ccc(Cl)cc4)c3)ccnc2c1` (stereo not given), the growth was 35.3%.

As for `CCC[S@@](=O)c1ccc2nc(NC(=O)OC)[nH]c2c1`, the growth was 91.5%.

`c1ccc2nc(N3CCOCC3)c(N3CCCCC3)nc2c1`: the growth is 100%.

For `O=c1[nH]c2ccccc2cc1-c1nc2ccc(Cl)cc2[nH]1`, the growth is 74.4%.

Take `CCOC(=O)C1=C(C)n2nc(CC#N)c(C#N)c2NC1c1ccc(CC)cc1` (stereo not given): the growth is 96.9%.
